The structures appear in SMILES notation. Several values for one entry are separate records, joined by “and”; a condition that tells them apart may be missing. Identical values can stand only once. Records with an inconclusive call do not appear. Activity calls are given as the source filed them.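 The calls were made as follows, unless noted: active = normalized viability below 100% at a tested concentration; inactive = the rest.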

The subject of experiment [1] is Aerobactin synthetase IucA (Klebsiella pneumoniae). As to the kind of experiment: IucA aerobactin synthetase inhibitors, biochemical, Tocris library, absorbance (AID 1345561; call rule not given here;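 also: 100% = enzyme without compound and 0% = no enzyme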). Conditions: purified IucA enzyme assay, absorbance (OD) read-out; stronger effect = lower value;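 tested at 8 µM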.
A short description of experiment [2]: growth inhibition of DIPG glioma cells, dose response, cell-based, SU-DIPG-XVII, MIPE5.0, CellTiter-Glo, qHTS (AID 1347060; cut-off not given, nearly all actives have AC50 up to about 26 µM). The following applies: SU-DIPG-XVII viability, CellTiter-Glo ATP luminescence. Background: In ATP-based viability assays light output follows the ATP content of the culture.
Experiment [3] is described as follows: growth inhibition of DIPG glioma cells, dose response, cell-based, SU-DIPG-XIII, MIPE4.0, CellTiter-Glo, qHTS (AID 1347061; cut-off not given, nearly all actives have AC50 up to about 37 µM;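 also: cells exposed to compound for 48 hours before readout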). The following applies: SU-DIPG-XIII viability, CellTiter-Glo ATP luminescence.
The nature of experiment [4]: growth inhibition of DIPG glioma cells, dose response, cell-based, JHH-DIPG-1, MIPE4.0, CellTiter-Glo, qHTS (AID 1347062; cut-off not given, nearly all actives have AC50 up to about 27 µM). Conditions: JHH-DIPG-1 viability, CellTiter-Glo ATP luminescence.
A short description of experiment [5]: growth inhibition of DIPG glioma cells, dose response, cell-based, SU-DIPG-IV, MIPE4.0, CellTiter-Glo, qHTS (AID 1347063; cut-off not given, nearly all actives have AC50 up to about 30 µM;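 also: compound exposure lasted 48 hours before the viability readout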). The following applies: SU-DIPG-IV viability, CellTiter-Glo ATP luminescence.
A short description of experiment [6]: growth inhibition of DIPG glioma cells, dose response, cell-based, SU-DIPG-XIII, MIPE5.0, CellTiter-Glo, qHTS (AID 1347064; cut-off not given, nearly all actives have AC50 up to about 23 µM). Conditions: SU-DIPG-XIII viability, CellTiter-Glo ATP luminescence.
Experiment [7] in a line: viability loss in pontine glioma line – cell-based, SU-DIPG-XXV, MIPE5.0, CellTiter-Glo, qHTS, dose response (AID 1347065; cut-off not given, nearly all actives have AC50 up to about 26 µM;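 also: cells exposed to compound for 48 hours before ATP readout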). The following applies: CellTiter-Glo ATP luminescence.
The nature of experiment [8]: SU-DIPG-VI glioma cell viability, MIPE4.0 library, CellTiter-Glo luminescence, qHTS (AID 1347066; cut-off not given, nearly all actives have AC50 up to about 30 µM;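 also: cells exposed to compound for 48 hours before readout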). The following applies: CellTiter-Glo ATP luminescence.
The nature of experiment [9]: JHH-DIPG-1 glioma cell viability, MIPE5.0 library, CellTiter-Glo luminescence, qHTS (AID 1347067; cut-off not given, nearly all actives have AC50 up to about 26 µM;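 also: cells exposed to compound for 48 hours before readout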). The following applies: JHH-DIPG-1 glioma viability, CellTiter-Glo ATP luminescence.
Experiment [10] is described as follows: SU-DIPG-XXV glioma cell viability, MIPE5.0 library, qHTS (AID 1347068; cut-off not given, nearly all actives have IC50 up to about 30 µM). For orientation: Quantitative high-throughput screening tests each substance at several concentrations.
The nature of experiment [11]: sensitizers of A549 cells to miR-34 induction, primary screen, imaging, A549 dox-inducible miR-34, nuclei and caspase counts (AID 1347080;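 active = compounds whose cell count with miR-34 switched on is under 0.7 times the count with it off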). Conditions: A549 miR-34 inducible, Hoechst nuclei count, 48 h.
The nature of experiment [12]: viability rescue of complex I mutant cybrids, primary screen, cell-based, galactose medium, ATP luminescence (AID 1645843;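 active = z-score of at least 1.8 in each of two replicates, scored against plate mean and spread of sample wells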;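 also: positive z means more ATP and so rescue of galactose-driven cybrid death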). The following applies: complex I mutant cybrid cells, 72 h, stronger effect = higher value.
The nature of experiment [13]: liver-stage malaria parasite growth inhibition, primary screen, cell-based, HepG2, luciferase luminescence, HepG2 viability (AID 624349; in the data active = parasite load remaining mostly below about 12%, no sharp cut-off; inactive = mostly above about 10%;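 also: 100% = mean of DMSO negative control wells on the same plate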). Conditions: P. berghei liver stage in HepG2, luciferase luminescence, concentration not given here; parasite load remaining: stronger effect = lower value; viability: measured here: HepG2 viability without parasites.
The nature of experiment [14]: differential killing of epithelial or mesenchymal cells, primary screen, imaging, PC-3E GFP, TEM4-18 mCherry, co-culture (AID 1345086;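 active = compounds killing one labelled cell type while sparing the other, by normalised counts and ratio limits, not self-fluorescent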;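 also: cells exposed to compound for 72 h before imaging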;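 as to red/green cell ratio (normalised): normalised mesenchymal count divided by normalised epithelial count so high means epithelial killing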). Conditions: imaging cell counts, at 1 µM.
Experiment [15] in a line: modifiers of HSF1 nuclear foci, imaging, Selleck Cancer Library (AID 1347162; in the data active = plate-normalised HSF1 focus index below about 0.46). The following applies: human cells, at 10 µM; SSMD: measured here: HSF1 foci SSMD mean; cell count: measured here: cell number; plate-normalised HSF1 focus index: stronger effect = lower value.
A short description of experiment [16]: survival rescue of mitochondrial mutant cells in low glucose, primary screen, MELAS cybrids, Rieske KO mouse fibroblasts, CellTiter-Glo (AID 1508586;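 active = mean z-score across replicates of 1.96 or higher in either the MELAS or the Rieske mutant cell line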;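 also: z relative to plate mean and SD of compound and empty wells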).
A short description of experiment [17]: ovarian cancer cell viability with rucaparib, profiling panel, oncology-focused library, rucaparib conditional (AID 1508598). The following applies: patient-derived ovarian cancer cells, CellTiter-Glo viability, 144 h, stronger effect = lower value.
Setting [18] is: stronger effect = lower value, cell number ratio, induced over uninduced.
[19] abbreviates: measured here: relative caspase fold change +Dox/-Dox.
[20] abbreviates: measured here: total cells with miR-34 induction, stronger effect = lower value.
[21] abbreviates: measured here: total cells without miR-34 induction.

For orientation: remaining activity means the signal under treatment as a percentage of the control signal. For `CCN(c1ccccc1)c1cc(NC)[n+](C)c(C)n1`, in [1], the remaining activity is 84.7% (inactive). The molecule was classed as inactive in experiment [2], in experiment [3], in experiment [4], in experiment [5], in experiment [6] and in experiment [7]. Besides, the result in experiment [8], in experiment [9] and in experiment [10] was inactive. In addition, the fold change is 1.03 (inactive) in experiment [11] (setting [18]) and 0.719 in experiment [11] (setting [19]). Also, the cell count in experiment [11] (setting [20]) worked out at 7990; in [11] (setting [21]) it was 7790. Also, the z-score in [12] is 0.245 (inactive).
As a reminder, the viability is a read-out of living cells in per cent, often relative to untreated cells. Consider `CC(CCC(=O)O)[C@H]1CCC2C3CC[C@@H]4C[C@H](O)CC[C@]4(C)C3CC[C@@]21C` (some centres not stated), for which, in experiment [13], the parasite load remaining is 32.1% (inactive) and the viability was 67.3%. Also, in experiment [14] (actives lie on both sides, counts scaled to control wells, 1 = unselective), the red/green cell ratio (normalised) is 0.99 (inactive). Moreover, the normalised cell number in experiment [14] (measured here: epithelial PC-3E GFP cell survival) was 0.91. The normalised cell number in [14] (measured here: mesenchymal TEM4-18 mCherry cell survival) was 0.89.
In the case of `O=c1cc(-c2cccc3c2Sc2ccccc2S3)oc(N2CCOCC2)c1`, the parasite load remaining in experiment [13] was 39.8% (inactive). The viability in experiment [13] is 161%; in experiment [17] (at 0.000305 µM, OCI-C5x cells, with rucaparib 10 µM, 100% = cells with rucaparib alone) it was 113% (inactive); in [17] (at 0.000305 µM, OCI-C5x cells, without rucaparib), 119% (inactive); in [17] (at 0.000305 µM, OCI-P5x cells, with rucaparib 20 µM, 100% = cells with rucaparib alone), 105% (inactive); in experiment [17] (at 0.000305 µM, OCI-P5x cells, without rucaparib), 109% (inactive); in [17] (at 0.00122 µM, OCI-C5x cells, with rucaparib 10 µM, 100% = cells with rucaparib alone), 122% (inactive). In addition, the viability in experiment [17] (at 0.00122 µM, OCI-C5x cells, without rucaparib) was 121% (inactive); in [17] (at 0.00122 µM, OCI-P5x cells, with rucaparib 20 µM, 100% = cells with rucaparib alone), 104% (inactive); in experiment [17] (at 0.00122 µM, OCI-P5x cells, without rucaparib), 106% (inactive); in [17] (at 0.00488 µM, OCI-C5x cells, with rucaparib 10 µM, 100% = cells with rucaparib alone), 118% (inactive); in [17] (at 0.00488 µM, OCI-C5x cells, without rucaparib), 119% (inactive); in experiment [17] (at 0.00488 µM, OCI-P5x cells, with rucaparib 20 µM, 100% = cells with rucaparib alone) it was 100% (inactive). Moreover, the viability was 103% (inactive) in [17] (at 0.00488 µM, OCI-P5x cells, without rucaparib); 117% (inactive) in [17] (at 0.0195 µM, OCI-C5x cells, with rucaparib 10 µM, 100% = cells with rucaparib alone); 132% (inactive) in [17] (at 0.0195 µM, OCI-C5x cells, without rucaparib); 98% (active) in experiment [17] (at 0.0195 µM, OCI-P5x cells, with rucaparib 20 µM, 100% = cells with rucaparib alone); 64.5% (active) in experiment [17] (at 0.0195 µM, OCI-P5x cells, without rucaparib); 116% (inactive) in experiment [17] (at 0.0781 µM, OCI-C5x cells, with rucaparib 10 µM, 100% = cells with rucaparib alone). For the same molecule, the viability in [17] (at 0.0781 µM, OCI-C5x cells, without rucaparib) is 119% (inactive); in experiment [17] (at 0.0781 µM, OCI-P5x cells, with rucaparib 20 µM, 100% = cells with rucaparib alone), 106% (inactive); in experiment [17] (at 0.0781 µM, OCI-P5x cells, without rucaparib), 103% (inactive); in experiment [17] (at 0.313 µM, OCI-C5x cells, with rucaparib 10 µM, 100% = cells with rucaparib alone), 108% (inactive); in [17] (at 0.313 µM, OCI-C5x cells, without rucaparib), 126% (inactive); in experiment [17] (at 0.313 µM, OCI-P5x cells, with rucaparib 20 µM, 100% = cells with rucaparib alone), 91.8% (active). Further, the viability was 105% (inactive) in [17] (at 0.313 µM, OCI-P5x cells, without rucaparib); 111% (inactive) in experiment [17] (at 1.25 µM, OCI-C5x cells, with rucaparib 10 µM, 100% = cells with rucaparib alone); 127% (inactive) in experiment [17] (at 1.25 µM, OCI-C5x cells, without rucaparib); 108% (inactive) in experiment [17] (at 1.25 µM, OCI-P5x cells, with rucaparib 20 µM, 100% = cells with rucaparib alone); 107% (inactive) in [17] (at 1.25 µM, OCI-P5x cells, without rucaparib); 88.8% (active) in experiment [17] (at 5 µM, OCI-C5x cells, with rucaparib 10 µM, 100% = cells with rucaparib alone). The viability in experiment [17] (at 5 µM, OCI-C5x cells, without rucaparib) was 131% (inactive); in experiment [17] (at 5 µM, OCI-P5x cells, with rucaparib 20 µM, 100% = cells with rucaparib alone) it was 66.3% (active); in experiment [17] (at 5 µM, OCI-P5x cells, without rucaparib), 27.9% (active). In addition, in experiment [1], the remaining activity is 94.8% (inactive). Besides, the molecule was classed as inactive in experiment [2], in experiment [3], in experiment [4], in experiment [8] and in experiment [9]. Also, the fold change in [11] (setting [18]) is 0.936 (inactive) and 1.01 (inactive); in experiment [11] (setting [19]), 1.11 and 2.27. Further, the cell count is 5990 and 5760 in [11] (setting [20]); 6400 and 5730 in experiment [11] (setting [21]); 6680 in experiment [15]. The SSMD in [15] was determined as 2.97. Moreover, the plate-normalised HSF1 focus index in [15] is 1.15 (inactive). The z-score in experiment [16] (MELAS cybrid survival, CellTiter-Glo 48 h, stronger effect = higher value) is -0.376 (inactive); in [16] (Rieske KO mouse fibroblast survival, CellTiter-Glo 72 h), 1.02; in experiment [12], -0.18 (inactive).
On to `N[C@H](CSC(c1ccccc1)(c1ccccc1)c1ccccc1)C(=O)O`, for which the remaining activity in experiment [1] is 104% (inactive). The molecule was classed as inactive in experiment [2], in experiment [3], in experiment [4], in experiment [6], in [8] and in experiment [10]. The fold change in [11] (setting [18]) is 0.901 (inactive); in experiment [11] (setting [19]) it was 1.4. Besides, the cell count in [11] (setting [20]) is 7800; in [11] (setting [21]) it was 8660. Besides, in [12], the z-score is 0.555 (inactive).

(Values after PubChem BioAssay.)
